We go through 27 compounds from PubChem BioAssay AID567 (The Scripps Research Institute Molecular Screening Center, 2006).

Screen size: about 65,000 compounds; about 370 (0.57%) were called active. This is one part of a sample in which actives are shown more often than they occur. Unmarked numbers belong to inactive results.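 The calls were made as follows: active = activation above the screen-wide mean activation plus 3 SD (cut at about 19% in these data); inactive = the rest.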

The test deals with 5-hydroxytryptamine receptor 1A (Homo sapiens) (UniProt P08908). Briefly: agonism at serotonin HTR1A receptor – cell-based, CHO, Ga15 NFAT-bla reporter, primary screen (AID 567).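 Also: 0% = DMSO wells and 100% = 5-CT at EC100.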 The note with it: CHO 5-HT1a Ga15 NFAT-bla reporter, FRET ratio; at 10 µM; active compounds read high; 0% basal, 100% maximal reference agonist.
Chain of 5-hydroxytryptamine receptor 1A (Homo sapiens) (P08908 whole entry, looked up): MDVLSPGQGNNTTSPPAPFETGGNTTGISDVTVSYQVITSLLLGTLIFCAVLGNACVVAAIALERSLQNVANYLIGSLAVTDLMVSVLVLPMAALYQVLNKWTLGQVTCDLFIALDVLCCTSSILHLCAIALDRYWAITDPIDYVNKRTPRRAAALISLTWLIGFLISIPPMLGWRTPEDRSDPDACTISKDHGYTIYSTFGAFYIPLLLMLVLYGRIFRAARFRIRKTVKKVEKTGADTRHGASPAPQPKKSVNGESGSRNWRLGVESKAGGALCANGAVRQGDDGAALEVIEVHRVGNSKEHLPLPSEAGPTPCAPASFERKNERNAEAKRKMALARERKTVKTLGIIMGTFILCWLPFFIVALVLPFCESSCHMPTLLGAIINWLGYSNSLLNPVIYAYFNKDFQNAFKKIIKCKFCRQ
In the case of `O=C(c1cccs1)N1CCCC(c2nc(-c3ccc(F)cc3)no2)C1` (configuration not stated), the activation was -1.69%.

With `O=C(Nc1cc(N2CCOCC2)ncn1)NC1(C(F)(F)F)Oc2ccc(Cl)cc2O1` (configuration not stated), the activation was -2.08%.

Take `O=c1c(-c2ccc3c(c2)OCCO3)c(C(F)(F)F)oc2cc(O)cc(O)c12`: the activation was 2.15%.

Regarding `CCOc1ccc2nc(SC(CC)C(=O)Nc3cc(C)on3)sc2c1` (configuration not stated), the activation was 0.42%.

In the case of `Cc1c(NC(=O)C(C)OC(=O)c2cc3c4ccccc4n(C)c3s2)c(=O)n(-c2ccccc2)n1C` (configuration not stated), the activation is 1.13%.

Turning to `Cc1ccc(NC(=O)Cn2nc(C)c3ccccc3c2=O)c(C)c1`, the activation is -0.44%.

As to `C=CCSC1=C(C#N)C(c2cc(Br)c(O)c(OC)c2)CC(=O)N1` (configuration not stated), the activation was 1.53%.

As for `Cc1ccc(C(C)C)c(OCc2nnc(SCC(=O)Nc3nccs3)n2C)c1`, the activation was -0.25%.

With `O=C(CN1CCOCC1)Nc1c(-c2ccccc2)c2cc(Br)ccc2[nH]c1=O`, the activation was -1.84%.

As to `O=C1CCC(Cc2ccccc2)N1` (configuration not stated), the activation is -0.21%.

As for `CC(C)Cn1c(N)c(C(=O)NCc2cccs2)c2nc3ccccc3nc21`, the activation is 77.6% (active).

With `N#CNC1=NCN(CCc2ccccc2)CN1`, the activation was -0.74%.

`O=C(c1ccc(S(=O)(=O)N2CCOCC2)cc1)N1CCN(c2ccccc2)CC1`: the activation is -2.91%.

In the case of `COC(=O)c1ccc(S(=O)(=O)c2ccc(C(=O)OC)s2)s1`, the activation was 2.5%.

Take `COc1ccc(S(=O)(=O)N2CCC(C(=O)N3CCOCC3)CC2)cc1OC`: the activation was -2.94%.

As for `Cc1cc(NC(=O)c2cnn3cccnc23)n(-c2ccccc2)n1`, the activation is 1.07%.

On to `O=C(CN1C2CCC1CC(NC(=O)C1CC1)C2)NCc1ccccc1` (configuration not stated), for which the activation was 0.81%.

On to `CCCNS(=O)(=O)c1ccc(CCC(=O)NCc2cccnc2)cc1`, for which the activation was 0.51%.

Take `CCOc1ccc2[nH]c(=O)c(C(c3nnnn3CCOC)N3CCOCC3)cc2c1` (configuration not stated): the activation is -1.3%.

`O=C(NC1CC2CCCC(C1)N2C(=O)N1CCCCC1)C1CCCCC1` (configuration not stated): the activation was 2.68%.

Turning to `Cc1nonc1OCCn1nnnc1N`, the activation was 0.59%.

Consider `COc1ccc(C)cc1NC(=O)c1[nH]c(C)c(C(C)=O)c1C`, for which the activation was 43.5% (active).

As for `Cc1ccc(-n2nc3cc(Cl)c(NC(=O)c4ccco4)cc3n2)cc1`, the activation was 0.44%.

Take `CCCOC(=O)c1[nH]c2c(c1C)C(=O)CC(c1cc(OC)c(OC)c(OC)c1)C2` (configuration not stated): the activation is -1.49%.

Take `Cc1ccc(CNC(=O)C2CCCN(S(C)(=O)=O)C2)cc1` (configuration not stated): the activation was 0.44%.

In the case of `Cc1ccc2nc(NC3=NCN(CCc4ccccc4)CN3)nc(C)c2c1`, the activation was -1.7%.

Turning to `CCCC(=O)Nc1ccc(C(=O)NCCCn2ccnc2)cc1`, the activation was -3.99%.
